Experimental findings from PubChem BioAssay (NCATS) are described below.

“And” between values parts separate entries of the source, which are not always exact repeats. Equal values may be shown once. Unmarked numbers belong to inactive results. Records with an inconclusive call do not appear. The source made the active and inactive calls. Unless noted, calls come from the whole dose curve; as a rule, active = well fitted curve in either direction with a large enough effect (not every such curve was filed as active); inconclusive = small, poorly fitted or top-dose-only effect, or another doubt; inactive = flat fitted curve, though single readings scatter.

The target in test [1] is Lysosomal acid glucosylceramidase (Homo sapiens) (UniProt P04062). Briefly: Glucocerebrosidase-p2 (AID 348; in the data active = potency below about 10 µM; note: potency is the fitted concentration of half-maximal effect). The conditions noted are these: purified GBA, blue fluorogenic substrate, 40 min. From the text: Beta-glucocerebrosidase catalyzes the hydrolysis of beta-glucocerebroside to glucose and ceramide. The inherited deficiency of beta-glucocerebrosidase results in Gaucher disease, which is characterized by a wide variety of symptoms including hepatosplenomegaly, anemia, thrombocytopenia, bony lesions and bone marrow infiltration with characteristic storage cells, known as Gaucher cells. There are also forms of the disorder affecting the central nervous system. Patients with the same genotypes can manifest with diverse clinical presentations and it is believed that improper folding and trafficking of beta-glucocerbrosidase may contribute to the phenotypes observed.
Sequence of Lysosomal acid glucosylceramidase (Homo sapiens) (P04062 whole entry, looked up): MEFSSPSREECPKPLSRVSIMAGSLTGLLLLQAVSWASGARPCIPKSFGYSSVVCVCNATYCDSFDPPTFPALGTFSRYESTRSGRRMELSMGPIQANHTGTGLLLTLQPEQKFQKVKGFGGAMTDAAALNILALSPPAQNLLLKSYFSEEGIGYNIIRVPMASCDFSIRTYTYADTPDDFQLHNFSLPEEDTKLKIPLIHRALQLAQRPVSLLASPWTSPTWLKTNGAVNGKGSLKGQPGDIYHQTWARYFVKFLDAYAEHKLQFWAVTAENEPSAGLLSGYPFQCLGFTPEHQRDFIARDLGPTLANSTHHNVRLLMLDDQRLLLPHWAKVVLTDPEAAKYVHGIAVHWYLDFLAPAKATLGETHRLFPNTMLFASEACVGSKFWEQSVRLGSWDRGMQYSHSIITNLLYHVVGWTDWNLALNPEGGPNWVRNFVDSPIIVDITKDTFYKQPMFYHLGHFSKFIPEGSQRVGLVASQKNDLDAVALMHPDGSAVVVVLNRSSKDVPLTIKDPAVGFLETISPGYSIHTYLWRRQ
Low molecular weight molecules, acting as chaperones, may potentially restore trafficking of misfolded beta-glucocerebrosidase from the endoplasmic reticulum to the lysosomes, thereby enhancing functional lysosomal beta-glucocerebrosidase activity.
Using normal beta-glucocerebrosidase, an assay was developed to screen for small molecule inhibitors that could potentially act as molecular chaperones on the mutant forms [developed with NIH investigator Dr. Ellen Sidransky#s laboratory]. Two pro-fluorescent substrates were chosen for two screens against a small molecule library. […]
Blue fluorescence substrate assay: […]
Read the plate in Viewlux plate reader (Ex=365(10) and Em=440(10)).

Test [2] can be described thus: Cell Viability - SK-N-SH (AID 435; calls by dose curve;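 note: potency is the fitted concentration of half-maximal effect; compound exposure lasted 40 h at 37 °C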). The conditions noted are these: SK-N-SH neuroblastoma cell viability qHTS. The essentials:
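Cells seeded at 1500 per well and incubated 5 hr at 37 °C. Compound added, then 40 hr at 37 °C. CellTiter-Glo added, 20 min at room temperature, luminescence read.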
In general terms: Quantitative high-throughput screening tests each substance at several concentrations.

The nature of test [3]: NFAT Signaling Pathway (AID 444).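 Note: carbachol stimulus at about its EC50 of 1 µM final; % is set by controls: 0 for no effect and ±100 for the full control effect.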 Conditions: Jurkat NFAT-bla M1, carbachol, beta-lactamase ratio, 5 h. The essentials:
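Jurkat cells carrying an NFAT-driven β-lactamase reporter and co-transfected muscarinic M1 receptor were treated with compound plus carbachol (1 uM final, an EC50 level) for 5 h at 37 °C. CCF4 loading followed for 1 h at RT; 460/530 nm ratio gave %activity.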

A short description of test [4]: Stat Signaling Pathway (AID 446).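 Note: ME-180 cervical cancer cells given 40 pM IL-6 alongside compound; SIE-controlled beta-lactamase reporter measured as 460/530 nm FRET emission ratio; % is set by controls: 0 for no effect and ±100 for the full control effect.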 The conditions noted are these: ME-180 SIE beta-lactamase reporter, IL-6 stimulated, 5 h. The essentials:
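Emission at 460 and 530 nm (excitation 405 nm) reports SIE-controlled beta-lactamase in ME-180 cells. Cells received compound with 40 pM IL-6 for 5 hrs at 37 C; data scaled between 300 pM IL-6 and 125 nM JAK-inhibitor controls.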

Test [5] in a line: Cell Viability - Jurkat (AID 426;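 active = dose-dependent loss of cell ATP signal giving a full or clear fitted curve, ranked by lower potency value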;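 note: potency is the fitted concentration of half-maximal effect; cells exposed to compound for 40 hours at 37 °C before ATP read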). The conditions noted are these: qHTS. The essentials:
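Luminescent ATP read-out (CellTiter-Glo, 20 min at room temperature) after 40 hr compound exposure at 37 °C of Jurkat E6-1 cells, 5000/well. Decreased ATP taken as cytotoxicity; AC50 from standard Hill equation.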

Test [6] is described as follows: Cell Viability - Hek293 (AID 427;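 active = compounds whose dose-response curve shows a full or clear partial loss of cell viability, called from curve shape rather than a numeric limit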;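 note: potency is the fitted concentration of half-maximal effect; cells exposed to compound for 40 hours at 37 °C before reading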). The conditions noted are these: qHTS. The essentials: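 qHTS, human embryonic kidney (adenovirus-transformed) cells; 40 hr cpd, 37 °C; CellTiter-Glo ATP luminescence. Norm: DMSO = 0, 100 uM tamoxifen = 100% inhibition. Hill-fit AC50.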
Test [7] in a line: Cell Viability - HepG2 (AID 433; calls by dose curve;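 note: potency is the fitted concentration of half-maximal effect; potency for ATP loss meaning cytotoxicity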). Conditions: qHTS. The essentials: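 Cytotoxicity is scored as loss of intracellular ATP in HepG2 cells exposed to compounds for 40 h. Concentration-response curves, normalized to DMSO and 100 uM tamoxifen, give AC50 values.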
Test [8] is described as follows: Cell Viability - MRC5 (AID 434; calls by dose curve;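 note: potency is the fitted concentration of half-maximal effect; cells exposed to compound for 40 hours at 37 °C; potency reflects cytotoxicity seen as loss of intracellular ATP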). Conditions: MRC5 lung fibroblast viability, qHTS. The essentials:
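Decrease in intracellular ATP, quantified by luciferase light output, reflects compound toxicity toward MRC5 cells exposed for 40 hr in complete culture medium. Concentration-response curves, scaled between DMSO and 100 uM tamoxifen, gave AC50 values.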

The target in test [9] is Cytochrome P450 1A2 (Homo sapiens) (UniProt P05177). Description: p450-cyp1a2 (AID 410; calls by dose curve; note: potency is the fitted concentration of half-maximal effect;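 for activity change, negative = inhibition: -100% = full effect of reference inhibitor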). Conditions: recombinant CYP1A2, luciferin-ME demethylation, luminescence; series mostly up to 57 µM. Summed up:
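20nM CYP1A2, 100uM Luciferin-ME (=Km), 100mM KPO4; cpd 10 min RT; +NADPH regen, 60 min RT; stop/detect 20 min; luminescence. Normalized to furafylline 57 uM = full inhibition.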

The nature of test [10]: AP1 Signaling Pathway (AID 357). Note: % is set by controls: 0 for no effect and ±100 for the full control effect. The conditions noted are these: ME-180 (cervical carcinoma) AP-1-bla reporter, EGF-induced, beta-lactamase ratio, 5 h; series mostly up to 17.2 µM. The essentials: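 AP-1-bla ME-180 cells with beta-lactamase reporter under AP-1 response element, stimulated with EC50 EGF; compounds titrated, 5 hours at 37 degrees Celsius. CCF4 read at 460/530 nm ratio; positive and negative modulators judged by AC50.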

Sequence of Cytochrome P450 1A2 (Homo sapiens) (P05177 whole entry, looked up): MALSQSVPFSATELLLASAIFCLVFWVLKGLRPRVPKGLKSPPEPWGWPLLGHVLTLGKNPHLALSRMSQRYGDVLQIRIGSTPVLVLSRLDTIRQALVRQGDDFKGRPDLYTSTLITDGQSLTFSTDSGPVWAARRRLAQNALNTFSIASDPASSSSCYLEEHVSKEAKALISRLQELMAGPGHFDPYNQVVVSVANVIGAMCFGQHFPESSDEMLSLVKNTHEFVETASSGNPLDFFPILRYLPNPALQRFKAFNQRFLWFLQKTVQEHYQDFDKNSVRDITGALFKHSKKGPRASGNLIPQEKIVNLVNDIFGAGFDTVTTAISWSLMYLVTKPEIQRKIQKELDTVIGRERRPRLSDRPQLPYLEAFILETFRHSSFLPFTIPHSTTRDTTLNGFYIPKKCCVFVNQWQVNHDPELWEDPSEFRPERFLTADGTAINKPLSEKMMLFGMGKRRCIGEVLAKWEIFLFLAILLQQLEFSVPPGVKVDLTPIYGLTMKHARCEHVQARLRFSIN

Turning to `Oc1cccc2cccnc12`, the Potency in [1] was over 11.4 µM; in test [2], 24.4 µM (active) and 28.1 µM (active). Besides, the activity change, negative = inhibition in test [3] (at 7.69 µM (top of the series)) is 3.84%. The activity, negative = inhibition in test [4] (at 7.69 µM (top of the series)) was -1.23%.

Consider `O=c1[nH]c2ccccc2n1CCCN1CCC(n2c(=O)[nH]c3cc(Cl)ccc32)CC1`, for which the Potency in test [1] was over 11.4 µM. Besides, the activity change, negative = inhibition in [3] (at 7.69 µM (top of the series)) was -18.5%. In addition, the activity, negative = inhibition in [4] (at 7.69 µM (top of the series)) is -2.55%.

With `CNCC(O)c1ccc(O)cc1` (centres undefined), the Potency in test [5], in [6], in test [7] and in test [2] was over 92 µM each time.

`Clc1ccc(COC(Cn2ccnc2)c2ccc(Cl)cc2Cl)cc1` (centres undefined): the Potency in test [5] is 81.7 µM (active).

Take `CCCC(C)(COC(N)=O)COC(=O)NC(C)C` (centres undefined): the Potency in test [5], in test [6], in [7], in test [8] and in test [2] was over 92 µM throughout. The activity change, negative = inhibition in test [3] (at 17.2 µM (top of the series)) was -6.68%. Moreover, the activity, negative = inhibition in test [4] (at 17.2 µM (top of the series)) is 5.53%.

Regarding `O=c1[nH]c2ccccc2n1C1CCN(CCCC(c2ccc(F)cc2)c2ccc(F)cc2)CC1`, in test [9], the Potency is 20 µM (active) and 31.6 µM (active).

For `c1ccc2c(c1)OCC(C1=NCCN1)O2` (centres undefined), the outcome in [10] was inactive. Moreover, the activity, negative = inhibition in test [4] (at 17.2 µM (top of the series)) was -5.78%.

Regarding `CN(C)[C@@H]1C(=O)C(C(N)=O)=C(O)[C@@]2(O)C(=O)C3=C(O)c4c(O)cccc4[C@@](C)(O)[C@H]3C[C@@H]12`, the outcome in test [10] was inactive. Also, the activity, negative = inhibition in [4] (at 17.2 µM (top of the series)) was -6.17%.

`CC[N+]1(C)CCCC(OC(=O)C(O)(c2ccccc2)c2ccccc2)C1` (centres undefined): in test [10], the outcome was inactive. For the same molecule, the activity change, negative = inhibition in test [3] (at 17.2 µM (top of the series)) is -75.8% (active). The activity, negative = inhibition in test [4] (at 17.2 µM (top of the series)) was -1.5%.

With `CC(CCc1ccccc1)NC(C)C(O)c1ccc(O)cc1` (centres undefined), in test [10], the result was inactive. Further, the activity, negative = inhibition in [4] (at 17.2 µM (top of the series)) is 22.4%.

Take `CCOP(=S)(OCC)Oc1cc(C)nc(C(C)C)n1`: the Potency in test [5], in [6], in [7], in [8] and in [2] was over 92 µM throughout.

As for `CC(=O)[C@H]1CC[C@H]2[C@@H]3CC[C@H]4C[C@H](O)CC[C@]4(C)[C@H]3C(=O)C[C@]12C`, the outcome in [10] was inactive. For the same molecule, the activity change, negative = inhibition in test [3] (at 17.2 µM (top of the series)) was -29.1%. Further, the activity, negative = inhibition in test [4] (at 17.2 µM (top of the series)) was -6.19%.

As for `C[C@]12C/C(=C/O)C(=O)C[C@@H]1CC[C@@H]1[C@@H]2CC[C@@]2(C)[C@H]1CC[C@]2(C)O`, the Potency in test [5] was 54.9 µM (active); in [7] it was over 92 µM; in [8], over 92 µM.

Regarding `OCCOc1ccccc1`, the Potency in test [5], in test [6], in test [7], in [8] and in test [2] was over 92 µM in each case.

With `COc1ccc(Cc2nccc3cc(OC)c(OC)cc23)cc1OC`, the outcome in [10] was inactive. Moreover, the activity change, negative = inhibition in [3] (at 17.2 µM (top of the series)) is -29.4%. For the same molecule, the figures for the activity, negative = inhibition in [4] (at 17.2 µM (top of the series)) and in [4] (at 38 µM (top of the series)) were -7.28% and -33.5%, respectively.

For the molecule `C#CCN(C)[C@H](C)Cc1ccccc1`, the Potency in [9] is 12.6 µM (active).

`Fc1ccc(C(OCCN2CCN(CCCc3ccccc3)CC2)c2ccc(F)cc2)cc1`: in test [10], the result was inactive. The activity, negative = inhibition in test [4] (at 17.2 µM (top of the series)) is -6.45%; in test [4] (at 38 µM (top of the series)), -18.6%.

For the molecule `CCC(COC(=O)c1cc(OC)c(OC)c(OC)c1)(c1ccccc1)N(C)C` (centres undefined), the activity, negative = inhibition in [4] (at 17.2 µM (top of the series)) was -7.98%.

Consider `NCC(CC(=O)O)c1ccc(Cl)cc1` (centres undefined), for which, in test [10], the result was inactive. In addition, the activity change, negative = inhibition in [3] (at 17.2 µM (top of the series)) was 12.1%. In addition, the activity, negative = inhibition in [4] (at 17.2 µM (top of the series)) is 6.38%.

Regarding `COC1(CS(=O)c2ccccc2)CCN(CCc2c[nH]c3ccc(F)cc23)CC1` (centres undefined), in test [9], the Potency entry is “inactive”.

As for `CCN(CC)C(=O)N[C@@H]1C=C2c3cccc4[nH]cc(c34)C[C@@H]2N(C)C1`, the result in [10] was inactive. In addition, in test [3] (at 38 µM (top of the series)), the activity change, negative = inhibition is -9.69% and -17.6%. Moreover, the activity, negative = inhibition in test [4] (at 38 µM (top of the series)) is 4.62%.

On to `N[C@@H](Cc1ccc(N(CCCl)CCCl)cc1)C(=O)O`, for which the Potency in test [5] was 18.3 µM (active).

For the molecule `NCC(O)c1ccc(O)cc1` (centres undefined), the Potency in test [5], in [6], in test [7], in test [8] and in test [2] was over 92 µM throughout.

On to `Oc1ccc(Cl)cc1Cc1ccccc1`, for which the Potency in test [5], in test [6], in test [7] and in test [2] was over 92 µM each time.

For the molecule `c1ccc2c(c1)Nc1ccccc1S2`, the Potency in [5], in test [6], in test [7], in test [8] and in test [2] was over 92 µM in each case.

`O=P1(NCCCl)OCCCN1CCCl` (centres undefined): the result in test [10] was inactive. Besides, the activity change, negative = inhibition in test [3] (at 17.2 µM (top of the series)) is -9.45%. In addition, the activity, negative = inhibition in test [4] (at 17.2 µM (top of the series)) was -3.9%.

Take `Oc1ccccc1-c1ccccc1`: the Potency in test [6], in test [7], in [8] and in test [2] was over 92 µM in each case.

For the molecule `NP(N)(=O)NC(=O)c1ccc(F)cc1`, the Potency result in test [9] is “inactive”.
